# Experimental data taken from PubChem BioAssay (NCATS).
# Records with an inconclusive call do not appear. A number with no mark means an inactive call. Activity calls are given as the source filed them. The call rests on the fitted dose curve; in most records, active means well fitted cell-killing curve with a large enough effect; inconclusive means small, poorly fitted or top-dose-only effect, or effect the other way; inactive means no such curve, though single readings can be large or run the other way.
# Assay: Quantitative High-Throughput drug screen in 47 multiple myeloma cell lines against the NCATS MIPE library collection: LP1_DSMZ cell viability assay (AID 1918982); further: nearly all actives have a fitted effect of over 35% in size
# Conditions: LP1 myeloma viability, CellTiter-Glo ATP luminescence, 48 h; series mostly up to 45.8 µM; viability (% of control): at the top concentration
# From the text: PI: Beverly A. Mock Ph.D.
# Laboratory of Cancer Biology and Genetics,
# Center for Cancer Research, National Cancer Institute,
# National Institute of Health, Bethesda, Maryland
# Drug resistance and disease progression are common in multiple myeloma (MM) patients, underscoring the need for new therapeutic combinations. […] We hypothesized that effective combinations would reduce MYC expression and enhance p16 activity. […] These preclinical data identify potentially useful drug combinations for evaluation in drug-resistant MM and reveal potential mechanisms of combined drug sensitivity.
# Described herein is the primary MIPE qHTS used to cherrypick compounds. Validated compounds were then further tested for potential synergistic activiy.
# [1] Peat TJ, Gaikwad SM, Dubois W, Gyabaah-Kessie N, Zhang S, Gorjifard S, Phyo Z, Andres M, Hughitt VK, Simpson RM, Miller MA, Girvin AT, Taylor A, Williams D, D'Antonio N, Zhang Y, Rajagopalan A, Flietner E, Wilson K, Zhang X, Shinn P, Klumpp-Thomas C, McKnight C, Itkin Z, Chen L, Kazandijian D, Zhang J, Michalowski AM, Simmons JK, Keats J, Thomas CJ, Mock BA. Drug combinations identified by high-throughput screening promote cell cycle transition and upregulate Smad pathways in myeloma. Cancer Lett. 2023 Aug 1;568:216284. doi: 10.1016/j.canlet.2023.216284. Epub 2023 Jun 24. PMID: 37356470; PMCID: PMC10408729.
# SEQUENCE No. (e.g., 1, 2, 3, etc.); […] (e.g., Cells, Incubation, Reagent, etc.); VALUE and DESCRIPTION.
# 1; Cells; 5 uL; white, solid bottom 1536-well Greiner assay plate.
# 2; Compounds; 23 nL; Kalypsis pin tool (Wako USA) equipped with a 1536-well pin head to transfer to the assay plates.
# 3; Incubation; 48 hours; 37C incubation.
# 4; Reagent;5uL; CellTiter Glo (Promega).
# 5; Detector; 425V; Luminescence; Viewlux PerkinElmer.
# NOTES (numbers refer to Sequence numbers above)
# 1. The cell-based screening methods employed in this study were like those previously published. Briefly, the corresponding myeloma cell lines were screened in 1,536-well plates with 500 cells, 5-uL per well for inhibition of cell viability (assessed by measuring ATP levels with CellTiterGlo).
# 2. NCATS MIPE 4.0 library of approved and investigational drugs were added using the Kalypsis pin tool. Wells treated with DMSO only for 100% viability and media only for 0% viability were used as controls.
# 3. The assay plates were covered and incubated for 48 hours in a 37C, 5% CO2 incubator with controlled humidity.
# 4. After 48 hours, CellTilter-GloTM luminescent substrate mix (Promega) reagent was added to the assay plate and plates we incubated for 5 min at room temperature.
# 5. Signal was measured as median relative luminescence units on a ViewLux (PerkinElmer) multiplate reader.
# [1] Heske CM, Davis MI, Baumgart JT, Wilson K, Gormally MV, Chen L, Zhang X, Ceribelli M, Duveau DY, Guha R, Ferrer M, Arnaldez FI, Ji J, Tran HL, Zhang Y, Mendoza A, Helman LJ, Thomas CJ. Matrix Screen Identifies Synergistic Combination of PARP Inhibitors and Nicotinamide Phosphoribosyltransferase (NAMPT) Inhibitors in Ewing Sarcoma. Clin Cancer Res. 2017 Dec 1;23(23):7301-7311. doi: 10.1158/1078-0432.CCR-17-1121. Epub 2017 Sep 12. PMID: 28899971; PMCID: PMC6636827.
# Potency means the concentration at half of the fitted maximal effect.
Compound,viability (% of control),Potency
O=C(C=Cc1c(C(=O)O)[nH]c2cc(Cl)cc(Cl)c12)Nc1ccccc1,99.9%,–
Clc1ccc2ncc(-c3cccc(NC4CNC4)n3)n2c1,–,16.6 µM (active)
C[C@H]1C[C@@H]2[C@@H]([C@@H](O)C[C@@]3(C)[C@H]2CC[C@]3(O)C(=O)CO)[C@@]2(C)C=CC(=O)C=C12,–,0.0833 µM (active)
CC[C@@H]1C(=O)N(C)c2cnc(Nc3ccc(C(=O)NC4CCN(C)CC4)cc3OC)nc2N1C1CCCC1,–,0.166 µM (active)
CCn1nnc2c(N3CCOCC3)nc(-c3ccc(NC(=O)Nc4ccc(C(=O)N5CCN(C)CC5)cc4)cc3)nc21,–,0.0469 µM (active)
CNC(=O)c1c(F)cccc1Nc1nc(Nc2cc3c(cc2OC)CCN3C(=O)CN(C)C)nc2[nH]ccc12,–,16.6 µM (active)
CC1(C)CCC(c2ccc(Cl)cc2)=C(CN2CCN(c3ccc(C(=O)NS(=O)(=O)c4ccc(N[C@H](CCN5CCOCC5)CSc5ccccc5)c(S(=O)(=O)C(F)(F)F)c4)cc3)CC2)C1,–,20.9 µM (active)
Cc1ccc2nc(NC(=O)CSc3nc4c(c(=O)n3-c3ccccc3)SCC4)sc2c1,–,8.33 µM (active)
O=C(Nc1nc2cccc(-c3ccc(CN4CCS(=O)(=O)CC4)cc3)n2n1)C1CC1,–,20.9 µM (active)
C[C@@]12O[C@@H](C[C@]1(O)CO)n1c3ccccc3c3c4c(c5c6ccccc6n2c5c31)CNC4=O,–,5.26 µM (active)
CS(=O)(=O)c1ccc(-c2cnc(N)c(C(=O)Nc3ccccc3)n2)cc1,78.9%,–
COC(=O)C[C@](O)(CCCC(C)(C)O)C(=O)O[C@@H]1C(OC)=C[C@]23CCCN2CCc2cc4c(cc2[C@H]13)OCO4,99.3%,–
CCCn1c(=O)c2[nH]c(-c3cnn(Cc4cccc(C(F)(F)F)c4)c3)nc2n(CC)c1=O,–,10.5 µM (active)
CCS(=O)(=O)c1cccc(-c2cc(C(=O)NC3CCN(C)CC3)c(C)c3[nH]c4ncc(C)cc4c23)c1,–,7.43 µM (active)
O=C(NC1CCNCC1)c1[nH]ncc1NC(=O)c1c(Cl)cccc1Cl,–,0.264 µM (active)
CN1c2cc(O)c(N=NC(N)=O)cc2CC1S(=O)(=O)O (stereo not given),86.9%,–
CC(C)[C@H](C(=O)Nc1ccc(C(=O)NO)cc1)c1ccccc1,–,0.743 µM (active)
Cc1cc(CN2CCN(c3c(Br)cnc4nc(-c5ccc(N6CCN(C)CC6)cc5)[nH]c34)CC2)no1,–,26.4 µM (active)
Cc1ccc(C(=O)Nc2cccc(C(F)(F)F)c2)cc1-c1ccc2nc(NCCN3CCOCC3)ncc2c1,–,18.7 µM (active)
CC[C@H]1CN2CCc3cc(OC)c(OC)cc3[C@H]2C[C@@H]1C[C@@H]1NCCc2cc(OC)c(OC)cc21,–,0.332 µM (active)

Compound,viability (% of control),Potency
CNC(=O)c1nn(C)c2c1C(C)(C)Cc1cnc(Nc3ccc(N4CCN(C)CC4)cc3)nc1-2,–,5.9 µM (active)
Cc1ccc(C(=O)Nc2ccc(CN3CCN(C)CC3)c(C(F)(F)F)c2)cc1C#Cc1cnc2cccnn12,–,5.9 µM (active)
O=C(NCCS(=O)(=O)c1ccc(C(F)(F)F)cn1)c1ccc(Cl)cc1,87.6%,–
Cc1cn(-c2cc(NC(=O)c3ccc(C)c(Nc4nccc(-c5cccnc5)n4)c3)cc(C(F)(F)F)c2)cn1,–,23.5 µM (active)
C=CC(=O)Nc1cccc(Oc2nc(Nc3ccc(N4CCN(C)CC4)cc3)ncc2Cl)c1,–,16.6 µM (active)
CC1COC2(CCN(c3nc(=O)c4cc(C(F)(F)F)cc([N+](=O)[O-])c4s3)CC2)O1 (stereo not given),105%,–
O=C(O)CCCc1c[nH]c2ccccc12,102%,–
COc1cc2c(Oc3ccc(-c4cnc(Nc5ccc(F)cc5)n(C)c4=O)cc3F)ccnc2cc1OCCCN1CCOCC1,–,11.8 µM (active)
C1Cc2[nH]nc(-c3nn[nH]n3)c2C1,104%,–
CNC(=O)c1ccc(-c2cnc3ncc(Cc4ccc5ncccc5c4)n3n2)cc1F,98.3%,–
CC(C)c1cnn2c(NCc3ccccc3)cc(N[C@@H](CO)[C@H](O)CO)nc12,–,0.264 µM (active)
CCC1=C[C@@H]2CN(C1)Cc1c([nH]c3ccccc13)[C@@](C(=O)OC)(c1cc3c(cc1OC)N(C)[C@@H]1[C@@](O)(C(=O)OC)[C@H](OC(C)=O)[C@]4(CC)C=CCN5CC[C@]31[C@@H]54)C2,–,0.0332 µM (active)
C#Cc1cccc(Nc2ncnc3cc(OC)c(OCCCCCCC(=O)NO)cc23)c1,–,0.743 µM (active)
CC1(C)OC2=C(C(=O)c3ccccc3C2=O)[C@H](NCc2ccccc2)[C@H]1O,–,4.69 µM (active)
C=CC(=O)Nc1cc2c(Nc3ccc(F)c(Cl)c3)ncnc2cc1OCCCN1CCOCC1,–,16.6 µM (active)
Nc1ccccc1NC(=O)c1ccc(CNC(=O)OCc2cccnc2)cc1,–,1.66 µM (active)
COC(=O)Nc1nc2ccc(C(=O)c3ccc(F)cc3)cc2[nH]1,–,0.935 µM (active)
C1=CCOCc2cc(ccc2OCCN2CCCC2)Nc2nccc(n2)-c2cccc(c2)OCC1,–,2.64 µM (active)
Cn1c2ccccc2c2c3c(c4c5ccccc5n(CCC#N)c4c21)CNC3=O,–,14.8 µM (active)
CC(C)C[C@H](NC(=O)CNC(=O)c1cc(Cl)ccc1Cl)B(O)O,–,0.132 µM (active)
